Compound activity as filed in PubChem BioAssay.
HGIII-sPLA2 inh: Inhibits HGIII-sPLA2 liposome hydrolysis, primary screen; QFRET BODIPY PC-A2 liposome hydrolysis, fluorescence; actives 0.56% (n = 370,000); inhibition, % at 12.2 µM;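 active = inhibition above mean plus 3 SD of compounds lying within the high and low control bounds, cut at about 19% in these data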;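 also: 0% = median of test compound wells and 100% = no enzyme DMSO wells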
Target sequence (Q9NZ20 whole entry, looked up): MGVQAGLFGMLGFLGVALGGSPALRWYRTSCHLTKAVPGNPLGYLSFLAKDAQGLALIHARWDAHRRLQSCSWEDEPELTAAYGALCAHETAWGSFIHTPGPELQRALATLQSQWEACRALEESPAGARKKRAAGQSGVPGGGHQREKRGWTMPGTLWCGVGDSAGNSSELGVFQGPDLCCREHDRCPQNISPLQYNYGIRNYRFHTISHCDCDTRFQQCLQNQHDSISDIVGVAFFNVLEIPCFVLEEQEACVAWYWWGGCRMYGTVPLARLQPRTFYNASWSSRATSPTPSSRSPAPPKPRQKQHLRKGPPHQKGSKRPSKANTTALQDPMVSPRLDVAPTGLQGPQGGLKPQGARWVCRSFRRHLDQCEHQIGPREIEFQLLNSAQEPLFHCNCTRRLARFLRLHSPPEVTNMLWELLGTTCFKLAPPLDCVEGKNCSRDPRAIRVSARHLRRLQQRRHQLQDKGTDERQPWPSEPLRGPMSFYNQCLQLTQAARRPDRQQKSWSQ
ADAM10 inh: inhibitors of human ADAM10; actives 0.62% (n = 370,000); recombinant ADAM10, EDANS/DABCYL FRET peptide cleavage, 3 h; O14672; inhibition, % at 7 µM;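 active = inhibition above a per-campaign cutoff equal to the mean of compounds falling between control-based bounds plus 3 SD, cut at about 20% in these data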;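 also: 0% = DMSO wells while the 100% control is not disclosed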
GRIN3A LBD mod: modulators (binders) of human NR3A ligand-binding domain; NR3A LBD differential scanning fluorimetry, Tm shift; 0% = protein alone, 100% = glycine-bound protein; Tm shift relative to glycine control, % at 25 µM; actives 2.5% (n = 340,000); AID 1259313;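 active = melting temperature shift of at least 10% of the positive control shift, at one fixed dose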
ADAM17 inh: ADAM17 inhibition, QFRET primary screen | P78536 | recombinant ADAM17, EDANS/DABCYL FRET peptide cleavage | inhibition, % at 6.95 µM | actives 0.83% (n = 370,000);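 active = inhibition above the mean of compounds lying between control limits plus 3 SD, set per campaign, cut at about 8.5% in these data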;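 also: 0% = DMSO-only wells as the low control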
FAS-TE inh: blocks the thioesterase domain of human fatty acid synthase. P49327. actives 0.67% (n = 360,000). recombinant FAS-TE, OMFH fluorogenic substrate, fluorescence endpoint. inhibition, % at 15 µM;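 active = compounds whose normalised, plate-corrected inhibition of enzyme fluorescence in the single-dose primary screen is 50% or more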;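 also: 0% = DMSO with enzyme and 100% = substrate without enzyme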
ADAM10 confirm: human ADAM10 inhibition, confirmation; shares compounds with ADAM10 inh; ADAM10 QFRET peptide cleavage, EDANS fluorescence; inhibition, % at 6.95 µM; actives 1% (n = 2,100);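 active = inhibition above about 20% chosen separately for each screening run, limit read from the data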;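 also: 0% = DMSO wells and 100% = marimastat wells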
ADAM17 ctr: counter-screen for ADAM10 exosite inhibitors: inhibitors of human ADAM17; AID 743214; ADAM17 QFRET peptide cleavage, EDANS fluorescence; inhibition, % at 6.95 µM; actives 0.5% (n = 2,100); shares compounds with ADAM10 inh;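 active = mean triplicate inhibition above the solvent-only control wells' mean plus 3 SD, cut at about 12% in these data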;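 also: 0% = DMSO wells and 100% = marimastat wells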
Starred values were filed as active, the others as inactive; · = no result given. The list is not random: actives were taken first. Their share in the collection is about 4.3%.

SMILES	HGIII-sPLA2 inh	ADAM10 inh	GRIN3A LBD mod	ADAM17 inh	FAS-TE inh	ADAM10 confirm	ADAM17 ctr
O=C(Nc1ccc(OCC(F)(F)C(F)F)c(C(F)(F)F)c1)c1ccccc1	-8	24*	27*	7	35	3	0
COc1ccc(NC(=O)CSc2nc3c([nH]c4ccccc43)c(=O)n2C)cc1	0	57*	-3	0	-6	4	0
COc1cccc(C(=O)NNC(=O)C(=O)Nc2ccc(C)c(Cl)c2)c1	8	65*	3	6	-2	33*	1
O=C(Nc1ccc(OC(F)(F)F)cc1)Nc1nc2ncccn2c1-c1ccc(C(F)(F)F)cc1	0	-134	·	-34	·	·	·
Cc1ccc(Sc2ncccc2COC(=O)Nc2ccccc2)cc1	-11	22*	-6	8	20	6	3
COc1ccc(CN2C(=O)CSCCC2(C)c2nnnn2-c2c(C)cccc2C)cc1 (configuration not stated)	9	-9	·	-6	·	·	·
Cc1cc(C(=O)OC(C(=O)Nc2ccc(C)c(Cl)c2)c2ccccc2)c(C)o1 (configuration not stated)	-10	22*	26*	7	19	5	3
Fc1ccc(-c2n[nH]c(=S)n2N=Cc2ccc(-c3ccccc3)cc2)cc1	5	-6	·	-2	·	·	·
CC(=O)N1[C@@H](CO)[C@@H](c2ccc(-c3cccc(F)c3)cc2)[C@@H]1CNCC1CCC1	-5	8	·	2	·	·	·
COc1ccc2nc(/N=C(\N)NC(=O)N3c4ccccc4Sc4ccccc43)nc(C)c2c1	4	-75	-5	-22	14	·	·
Cc1cc(S(=O)(=O)NCC(c2ccccc2)c2ccccc2)ccc1-n1cnnn1	-88	20*	-10	5	27	2	1
CC(C)n1nccc1N(Cc1ccc(Cl)cc1)S(=O)(=O)c1ccccc1	11	28*	-3	6	31	2	1
CCOc1cccc(C=NNc2nc(=O)cc(C(=O)OC)s2)c1O	-17	-2	·	-1	·	·	·
Cc1nc2ccc(NC(=O)COc3ccccc3[N+](=O)[O-])cc2s1	-3	-4	1	1	4	·	·
CC(=O)N1CCCN(C(=O)CCn2nnc3ccccc32)CC1	5	-8	·	0	·	·	·
O=C(Nc1ccc(Cl)cc1)Nc1ccccc1NS(=O)(=O)c1cccs1	-25	23*	30*	8	13	4	1
CCn1c(=S)[nH]c2cc(Cl)ccc21	12	-5	0	-5	7	·	·
COc1ccc(-c2ccc(-c3noc(-c4cccc(OC)c4)n3)c(OC)n2)cc1	10	39*	-28	-4	32	73*	42*
COc1ccccc1NC(=O)Nc1ccc(-n2ccc(C(F)(F)F)n2)cc1	-9	30*	4	7	27	5	1
Cc1cccc(C)c1-n1nnnc1C1c2ccccc2OCC(=O)N1Cc1ccc(F)cc1 (configuration not stated)	6	1	·	1	·	·	·
O=S(=O)(NC1CCCCC1)c1ccc(Br)cc1	-1	3	0	-4	8	·	·
COc1cc(/C=N/OCC(=O)Nc2ccc(OC(F)F)cc2)ccc1OCc1ccccc1	-34	23*	-6	1	32	11	4
C=CCn1c(C)cc(C(=O)COC(=O)C2CC(=O)N(Cc3ccccc3)C2)c1C (configuration not stated)	-7	78*	3	-2	-4	0	0
CN(C)CCCN1c2ccc([N+](=O)[O-])cc2CCc2cc([N+](=O)[O-])ccc21	-7	23*	-5	8	6	0	1
Cc1ccc(-c2cc(C(=O)NN=Cc3cccc(Oc4ccccc4)c3)[nH]n2)cc1C	-12	13	·	7	·	·	·
SMILES	HGIII-sPLA2 inh	ADAM10 inh	GRIN3A LBD mod	ADAM17 inh	FAS-TE inh	ADAM10 confirm	ADAM17 ctr
CC(=O)c1ccc(NC(=O)Nc2ccc(NS(=O)(=O)c3ccc(C)cc3)cc2)cc1	-60	24*	·	7	24	6	1
CC1CCN(CCCNC(=O)CN2CCN(Cc3ccc(Cl)cc3)C2=O)CC1	11	49*	-1	-1	-7	3	1
O=C(NCC1CCN(Cc2ccccc2F)CC1)Nc1cc(F)ccc1F	-11	3	0	1	-1	·	·
COc1cc(OC)c(N(C)S(=O)(=O)c2cccc(C(=O)OCC(=O)c3c[nH]c4ccccc34)c2)cc1Cl	-9	32*	26*	-1	36	14	5
Cc1ccccc1Nc1nc(N)nc(COC(=O)c2cccc(S(=O)(=O)NCc3ccccc3)c2)n1	-50	23*	-2	4	18	2	0
Cc1ccccc1Cn1cc(S(=O)(=O)CC(=O)Nc2nccs2)c2ccccc21	-19	23*	-3	2	20	4	0
COC(=O)c1cc(-c2cc(F)cc(OC)c2)c(=O)n2c1CCC2	-4	-5	·	-1	·	·	·
COc1cc(/C=N/NC(=S)NC2CC3CCC2C3)ccc1O (configuration not stated)	-6	-16	-3	-8	17	·	·
O=C(CNC(=O)c1ccncc1)N/N=C/c1cc(Br)ccc1O	15	-31	-1	-12	-1	·	·
O=C1NC[C@@H](Cc2ccc(O)cc2)N(CCc2cc(C(F)(F)F)cc(C(F)(F)F)c2)C1=O	-11	-3	·	2	-5	·	·
CC(Oc1ccc(Br)cc1)C(=O)Nc1cc(Cl)ccc1N1CCN(C)CC1 (configuration not stated)	-19	20*	1	5	19	1	0
Cc1cc(C)c(Nc2n[nH]c(=S)s2)cc1C	11	2	·	-1	-8	·	·
CCOC(=O)[C@H]1[C@H]2COc3ccc(Cl)cc3[C@@H]2N2C(=O)c3cc(Br)ccc3NC(=O)[C@@]12C	-3	23*	-9	6	50	5	1
O=C(Nc1ccc(S(=O)(=O)N2CCOCC2)cc1)c1ccccc1	·	·	7	·	-1	·	·
COC(CNC(=O)[C@H](Cc1ccccc1)NC(C)(C)C(=O)NC1CCCCC1)OC	2	-6	·	-3	·	·	·
